# Measurements from PMC7862700, “An all-to-all approach to the identification of sequence-specific readers for epigenetic DNA modifications on cytosine”.
# What was measured:
# Assay in all cases: DAPPL (digital affinity profiling via proximity ligation, sequencing); 10 mM Tris-HCl pH 7.5, 50 mM NaCl, 1 mM DTT, 4% glycerol, room temperature, 30 min; GST-TFs on glutathione beads, 16-mer random dsDNA library, 0.1% formaldehyde crosslink after washing; high values mean tight binding
# [1] = target: T1, FLI1 (Homo sapiens, UniProt Q01543 1-452); settings: protein: recombinant; tags: N-terminal GST; dsDNA, one strand shown
# T1 sequence: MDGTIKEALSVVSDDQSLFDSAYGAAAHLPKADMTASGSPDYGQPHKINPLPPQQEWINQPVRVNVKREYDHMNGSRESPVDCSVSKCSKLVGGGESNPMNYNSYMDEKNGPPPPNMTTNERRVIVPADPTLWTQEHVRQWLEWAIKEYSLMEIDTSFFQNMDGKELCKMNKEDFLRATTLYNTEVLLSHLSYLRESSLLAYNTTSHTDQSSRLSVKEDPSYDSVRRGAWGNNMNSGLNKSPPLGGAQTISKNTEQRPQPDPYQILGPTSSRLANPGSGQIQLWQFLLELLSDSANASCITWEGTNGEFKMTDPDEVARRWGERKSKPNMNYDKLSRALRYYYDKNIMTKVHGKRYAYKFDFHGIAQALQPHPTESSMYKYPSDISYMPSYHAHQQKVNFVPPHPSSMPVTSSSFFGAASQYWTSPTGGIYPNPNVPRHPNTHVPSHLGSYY
# Method in brief: (§1)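 After expression in yeast as GST fusions, human transcription factors were bound to glutathione beads, DNA-barcoded and mixed with a tag-only sample. The pools were incubated with 200 nmole of a 16-mer random double-stranded DNA library in Tris/NaCl/DTT/glycerol buffer (30 min, room temperature), washed and crosslinked with 0.1% formaldehyde. Proximity ligation with BsaI/T4 ligase ran for 1 h at 37 °C, before PCR amplification and sequencing on an Illumina NextSeq500. Binding signal is a hexamer's read frequency for a factor divided by its frequency for the tag-only sample.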
# [2] = target: T2, ELK1 (Homo sapiens, UniProt P19419 1-428); settings: protein: recombinant; tags: N-terminal GST; dsDNA, one strand shown
# T2 sequence: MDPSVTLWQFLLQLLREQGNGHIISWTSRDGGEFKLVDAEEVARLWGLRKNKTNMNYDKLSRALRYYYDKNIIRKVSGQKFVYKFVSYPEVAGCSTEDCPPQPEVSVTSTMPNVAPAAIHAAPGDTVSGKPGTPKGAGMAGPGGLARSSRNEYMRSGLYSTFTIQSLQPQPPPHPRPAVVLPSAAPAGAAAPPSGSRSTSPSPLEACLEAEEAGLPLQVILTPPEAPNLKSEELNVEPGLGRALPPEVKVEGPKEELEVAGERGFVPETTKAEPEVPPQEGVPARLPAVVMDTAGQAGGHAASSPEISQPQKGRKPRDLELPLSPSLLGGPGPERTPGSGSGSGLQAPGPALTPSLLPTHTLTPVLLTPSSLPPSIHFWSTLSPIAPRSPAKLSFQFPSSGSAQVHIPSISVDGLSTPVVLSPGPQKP
# Method in brief: as §1
# [3] = target: T3, GABPA (Homo sapiens, UniProt Q06546 1-454); settings: protein: recombinant; tags: N-terminal GST; dsDNA, one strand shown
# T3 sequence: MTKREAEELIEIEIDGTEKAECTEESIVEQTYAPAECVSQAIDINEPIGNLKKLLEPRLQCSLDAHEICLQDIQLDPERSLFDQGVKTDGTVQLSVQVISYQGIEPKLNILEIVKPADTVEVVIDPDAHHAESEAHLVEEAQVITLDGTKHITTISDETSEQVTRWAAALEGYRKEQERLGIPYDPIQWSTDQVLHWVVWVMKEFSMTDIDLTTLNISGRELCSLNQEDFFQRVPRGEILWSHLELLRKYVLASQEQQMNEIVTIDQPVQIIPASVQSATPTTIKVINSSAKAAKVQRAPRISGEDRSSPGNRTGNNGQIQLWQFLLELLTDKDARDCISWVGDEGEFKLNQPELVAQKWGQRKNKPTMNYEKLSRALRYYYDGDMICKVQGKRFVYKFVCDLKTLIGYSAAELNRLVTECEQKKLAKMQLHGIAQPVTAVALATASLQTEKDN
# Method in brief: as §1
# [4] = target: T4, ERG (Homo sapiens, UniProt P11308 1-479); settings: protein: recombinant; tags: N-terminal GST; dsDNA, one strand shown
# T4 sequence: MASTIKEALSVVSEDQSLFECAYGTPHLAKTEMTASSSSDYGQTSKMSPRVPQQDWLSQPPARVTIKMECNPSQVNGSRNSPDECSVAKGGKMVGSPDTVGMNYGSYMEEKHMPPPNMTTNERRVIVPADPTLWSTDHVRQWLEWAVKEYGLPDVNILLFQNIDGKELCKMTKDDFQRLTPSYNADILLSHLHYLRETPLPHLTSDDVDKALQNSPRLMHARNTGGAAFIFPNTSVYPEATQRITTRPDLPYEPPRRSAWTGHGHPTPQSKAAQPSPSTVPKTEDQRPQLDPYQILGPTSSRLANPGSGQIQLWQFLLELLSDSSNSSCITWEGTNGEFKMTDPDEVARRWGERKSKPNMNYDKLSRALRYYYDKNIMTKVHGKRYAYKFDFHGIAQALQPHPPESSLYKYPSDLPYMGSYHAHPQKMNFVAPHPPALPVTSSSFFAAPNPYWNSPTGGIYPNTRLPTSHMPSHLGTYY
# Method in brief: as §1
# [5] = target: ELF1 (Homo sapiens, UniProt P32519 1-619); settings: protein: recombinant; tags: N-terminal GST; dsDNA, one strand shown
# Method in brief: as §1
# [6] = target: T5, EHF (Homo sapiens, UniProt Q9NZC4 1-300); settings: protein: recombinant; tags: N-terminal GST; dsDNA, one strand shown
# T5 sequence: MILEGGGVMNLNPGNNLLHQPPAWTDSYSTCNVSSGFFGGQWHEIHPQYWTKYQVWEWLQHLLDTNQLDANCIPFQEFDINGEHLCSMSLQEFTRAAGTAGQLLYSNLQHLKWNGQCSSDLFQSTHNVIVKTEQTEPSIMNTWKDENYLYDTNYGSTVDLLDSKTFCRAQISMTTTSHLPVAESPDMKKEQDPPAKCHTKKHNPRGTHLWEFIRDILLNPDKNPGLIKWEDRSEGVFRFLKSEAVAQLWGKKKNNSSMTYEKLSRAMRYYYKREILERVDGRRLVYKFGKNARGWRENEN
# Method in brief: as §1
# [7] = target: SPI1 (Homo sapiens, UniProt P17947 1-270); settings: protein: recombinant; tags: N-terminal GST; dsDNA, one strand shown
# Method in brief: as §1
# [8] = target: SPIB (Homo sapiens, UniProt Q01892 1-262); settings: protein: recombinant; tags: N-terminal GST; dsDNA, one strand shown
# Method in brief: as §1
# [9] = target: T6, ELK3 (Homo sapiens, UniProt P41970 1-407); settings: protein: recombinant; tags: N-terminal GST; dsDNA, one strand shown
# T6 sequence: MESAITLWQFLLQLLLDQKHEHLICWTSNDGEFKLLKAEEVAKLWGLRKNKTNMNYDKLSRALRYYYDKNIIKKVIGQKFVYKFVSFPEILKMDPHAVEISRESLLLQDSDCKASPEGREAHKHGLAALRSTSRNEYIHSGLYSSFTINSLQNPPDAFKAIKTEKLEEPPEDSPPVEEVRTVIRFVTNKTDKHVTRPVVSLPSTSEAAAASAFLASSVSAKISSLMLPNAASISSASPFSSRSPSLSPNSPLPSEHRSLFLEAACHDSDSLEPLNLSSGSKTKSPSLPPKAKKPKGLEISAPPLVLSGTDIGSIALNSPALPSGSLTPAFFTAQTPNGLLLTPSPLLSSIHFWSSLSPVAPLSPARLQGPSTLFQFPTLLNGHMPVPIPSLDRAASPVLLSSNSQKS
# Method in brief: as §1
# [10] = target: T7, FEV (Homo sapiens, UniProt Q99581 1-238); settings: protein: recombinant; tags: N-terminal GST; dsDNA, one strand shown
# T7 sequence: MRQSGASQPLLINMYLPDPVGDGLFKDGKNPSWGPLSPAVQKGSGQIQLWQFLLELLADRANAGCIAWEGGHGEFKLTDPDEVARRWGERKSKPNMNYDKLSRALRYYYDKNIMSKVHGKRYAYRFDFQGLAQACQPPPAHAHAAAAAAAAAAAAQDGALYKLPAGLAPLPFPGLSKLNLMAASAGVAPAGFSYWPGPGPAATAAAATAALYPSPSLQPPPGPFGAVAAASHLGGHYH
# Method in brief: as §1
# [11] = target: ETV5 (Homo sapiens, UniProt P41161 1-510); settings: protein: recombinant; tags: N-terminal GST; dsDNA, one strand shown
# Method in brief: as §1
# [12] = target: HSF1 (Homo sapiens, UniProt Q00613 1-529); settings: protein: recombinant; tags: N-terminal GST; chain copies: 3; dsDNA, one strand shown
# Method in brief: as §1
# [13] = target: T8, SPIC (Homo sapiens, UniProt Q8N5J4 1-248); settings: protein: recombinant; tags: N-terminal GST; dsDNA, one strand shown
# T8 sequence: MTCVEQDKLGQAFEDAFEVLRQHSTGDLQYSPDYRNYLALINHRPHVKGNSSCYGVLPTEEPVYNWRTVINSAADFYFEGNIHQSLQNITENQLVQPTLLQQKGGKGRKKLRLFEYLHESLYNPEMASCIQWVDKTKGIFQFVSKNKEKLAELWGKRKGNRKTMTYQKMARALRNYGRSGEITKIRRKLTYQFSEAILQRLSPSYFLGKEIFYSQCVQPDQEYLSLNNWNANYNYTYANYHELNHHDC
# Method in brief: as §1
# [14] = target: ELF4 (Homo sapiens, UniProt Q99607 1-663); settings: protein: recombinant; tags: N-terminal GST; dsDNA, one strand shown
# Method in brief: as §1
# [15] = target: T9, ELK4 (Homo sapiens, UniProt P28324-2 1-405); settings: protein: recombinant; tags: N-terminal GST; dsDNA, one strand shown
# T9 sequence: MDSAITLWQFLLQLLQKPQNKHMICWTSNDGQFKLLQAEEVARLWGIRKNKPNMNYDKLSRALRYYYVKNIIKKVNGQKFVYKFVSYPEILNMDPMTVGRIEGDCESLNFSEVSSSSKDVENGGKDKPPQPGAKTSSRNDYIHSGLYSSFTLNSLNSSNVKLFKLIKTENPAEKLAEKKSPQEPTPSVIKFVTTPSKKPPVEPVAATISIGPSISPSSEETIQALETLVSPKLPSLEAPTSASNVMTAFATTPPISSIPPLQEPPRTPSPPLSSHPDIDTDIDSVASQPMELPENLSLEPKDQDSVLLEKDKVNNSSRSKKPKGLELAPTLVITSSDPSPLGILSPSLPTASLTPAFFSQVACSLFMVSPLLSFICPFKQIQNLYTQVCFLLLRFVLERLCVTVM
# Method in brief: as §1
# [16] = target: T10, ETV2 (Homo sapiens, UniProt O00321 1-342); settings: protein: recombinant; tags: N-terminal GST; dsDNA, one strand shown
# T10 sequence: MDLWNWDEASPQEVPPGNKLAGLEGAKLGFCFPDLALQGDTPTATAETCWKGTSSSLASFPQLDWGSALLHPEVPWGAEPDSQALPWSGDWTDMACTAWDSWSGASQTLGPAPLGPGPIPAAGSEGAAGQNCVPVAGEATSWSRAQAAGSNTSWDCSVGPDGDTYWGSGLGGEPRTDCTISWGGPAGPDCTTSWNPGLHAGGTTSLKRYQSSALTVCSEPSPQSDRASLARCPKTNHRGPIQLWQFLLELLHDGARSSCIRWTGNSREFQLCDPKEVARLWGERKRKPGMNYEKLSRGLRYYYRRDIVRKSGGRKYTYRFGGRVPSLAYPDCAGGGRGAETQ
# Method in brief: as §1
# [17] = target: T11, ELF3 (Homo sapiens, UniProt P78545 1-371); settings: protein: recombinant; tags: N-terminal GST; dsDNA, one strand shown
# T11 sequence: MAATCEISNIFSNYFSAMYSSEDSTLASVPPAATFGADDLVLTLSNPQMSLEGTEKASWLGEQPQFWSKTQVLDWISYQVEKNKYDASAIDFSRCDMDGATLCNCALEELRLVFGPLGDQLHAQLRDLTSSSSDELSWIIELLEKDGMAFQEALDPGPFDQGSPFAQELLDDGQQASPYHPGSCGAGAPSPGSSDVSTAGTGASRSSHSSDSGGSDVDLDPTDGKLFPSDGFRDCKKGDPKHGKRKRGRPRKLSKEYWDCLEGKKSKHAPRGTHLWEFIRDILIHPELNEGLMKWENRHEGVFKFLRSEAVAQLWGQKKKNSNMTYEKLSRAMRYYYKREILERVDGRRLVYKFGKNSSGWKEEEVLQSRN
# Method in brief: as §1
# [18] = target: CRX (Homo sapiens, UniProt O43186 1-299); settings: protein: recombinant; tags: N-terminal GST; dsDNA, one strand shown
# Method in brief: as §1
# [19] = target: ETV1 (Homo sapiens, UniProt P50549 1-477); settings: protein: recombinant; tags: N-terminal GST; dsDNA, one strand shown
# Method in brief: as §1
# Sequence of ELF1 (P32519 whole entry): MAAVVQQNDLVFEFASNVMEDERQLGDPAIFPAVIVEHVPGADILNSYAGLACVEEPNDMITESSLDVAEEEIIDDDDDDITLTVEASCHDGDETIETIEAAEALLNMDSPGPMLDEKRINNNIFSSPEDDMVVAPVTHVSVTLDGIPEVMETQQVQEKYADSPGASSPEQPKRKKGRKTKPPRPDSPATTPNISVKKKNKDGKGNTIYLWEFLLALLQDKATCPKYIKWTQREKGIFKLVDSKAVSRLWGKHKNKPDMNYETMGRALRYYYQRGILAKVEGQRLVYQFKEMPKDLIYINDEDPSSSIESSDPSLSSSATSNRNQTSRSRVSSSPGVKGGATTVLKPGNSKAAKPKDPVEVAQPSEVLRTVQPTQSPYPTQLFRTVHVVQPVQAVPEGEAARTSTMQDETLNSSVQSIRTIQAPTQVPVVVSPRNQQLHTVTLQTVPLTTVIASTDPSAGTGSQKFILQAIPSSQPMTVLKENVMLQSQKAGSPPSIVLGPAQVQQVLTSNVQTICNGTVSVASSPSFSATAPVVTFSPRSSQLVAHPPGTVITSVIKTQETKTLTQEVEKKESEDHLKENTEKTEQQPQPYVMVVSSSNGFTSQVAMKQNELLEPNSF
# Sequence of CRX (O43186 whole entry): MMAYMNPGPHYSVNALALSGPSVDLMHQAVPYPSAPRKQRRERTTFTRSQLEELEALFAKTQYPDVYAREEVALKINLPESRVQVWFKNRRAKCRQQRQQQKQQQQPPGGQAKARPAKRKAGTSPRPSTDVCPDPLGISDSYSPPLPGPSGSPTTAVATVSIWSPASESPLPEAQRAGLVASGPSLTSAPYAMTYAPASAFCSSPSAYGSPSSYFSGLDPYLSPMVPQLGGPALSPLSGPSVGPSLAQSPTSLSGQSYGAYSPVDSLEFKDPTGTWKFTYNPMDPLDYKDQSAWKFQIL
# Sequence of ETV5 (P41161 whole entry): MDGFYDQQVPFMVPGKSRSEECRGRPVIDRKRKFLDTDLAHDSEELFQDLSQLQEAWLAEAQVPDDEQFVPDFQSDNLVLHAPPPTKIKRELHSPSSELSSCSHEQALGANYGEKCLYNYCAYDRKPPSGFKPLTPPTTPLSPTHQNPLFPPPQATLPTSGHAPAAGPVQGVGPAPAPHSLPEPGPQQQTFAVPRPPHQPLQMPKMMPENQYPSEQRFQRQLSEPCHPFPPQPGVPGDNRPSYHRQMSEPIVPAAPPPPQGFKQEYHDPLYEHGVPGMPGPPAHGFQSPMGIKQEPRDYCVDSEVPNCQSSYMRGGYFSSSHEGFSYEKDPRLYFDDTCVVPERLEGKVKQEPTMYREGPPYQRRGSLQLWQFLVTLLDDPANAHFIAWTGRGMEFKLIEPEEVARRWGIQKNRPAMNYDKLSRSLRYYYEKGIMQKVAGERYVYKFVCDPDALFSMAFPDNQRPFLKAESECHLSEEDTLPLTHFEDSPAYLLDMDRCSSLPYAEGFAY
# Sequence of SPIB (Q01892 whole entry): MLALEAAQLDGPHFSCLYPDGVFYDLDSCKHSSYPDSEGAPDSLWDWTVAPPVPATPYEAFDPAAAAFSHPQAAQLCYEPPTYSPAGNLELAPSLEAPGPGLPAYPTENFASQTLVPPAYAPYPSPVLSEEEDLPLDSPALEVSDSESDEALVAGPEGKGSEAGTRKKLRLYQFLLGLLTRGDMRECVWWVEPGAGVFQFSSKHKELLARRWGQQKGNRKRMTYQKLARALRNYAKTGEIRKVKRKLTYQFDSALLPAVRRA
# Sequence of ELF4 (Q99607 whole entry): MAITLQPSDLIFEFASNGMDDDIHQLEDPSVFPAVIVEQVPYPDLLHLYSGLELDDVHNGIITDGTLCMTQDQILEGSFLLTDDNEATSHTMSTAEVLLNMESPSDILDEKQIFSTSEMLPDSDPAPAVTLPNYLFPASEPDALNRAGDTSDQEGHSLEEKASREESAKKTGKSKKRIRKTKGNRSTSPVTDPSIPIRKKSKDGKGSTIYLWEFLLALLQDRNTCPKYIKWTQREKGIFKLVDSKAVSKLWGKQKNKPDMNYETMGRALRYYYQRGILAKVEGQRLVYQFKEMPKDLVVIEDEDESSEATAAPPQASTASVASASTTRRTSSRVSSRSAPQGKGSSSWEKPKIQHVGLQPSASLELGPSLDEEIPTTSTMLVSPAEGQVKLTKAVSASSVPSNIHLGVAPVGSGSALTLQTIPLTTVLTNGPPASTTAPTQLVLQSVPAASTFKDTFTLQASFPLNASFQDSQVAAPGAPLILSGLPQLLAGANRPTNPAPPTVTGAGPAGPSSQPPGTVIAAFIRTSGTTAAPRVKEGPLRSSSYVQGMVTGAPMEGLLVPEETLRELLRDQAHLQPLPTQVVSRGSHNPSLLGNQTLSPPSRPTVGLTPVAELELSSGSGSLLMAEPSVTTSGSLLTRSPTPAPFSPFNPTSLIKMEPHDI
# Sequence of HSF1 (Q00613 whole entry): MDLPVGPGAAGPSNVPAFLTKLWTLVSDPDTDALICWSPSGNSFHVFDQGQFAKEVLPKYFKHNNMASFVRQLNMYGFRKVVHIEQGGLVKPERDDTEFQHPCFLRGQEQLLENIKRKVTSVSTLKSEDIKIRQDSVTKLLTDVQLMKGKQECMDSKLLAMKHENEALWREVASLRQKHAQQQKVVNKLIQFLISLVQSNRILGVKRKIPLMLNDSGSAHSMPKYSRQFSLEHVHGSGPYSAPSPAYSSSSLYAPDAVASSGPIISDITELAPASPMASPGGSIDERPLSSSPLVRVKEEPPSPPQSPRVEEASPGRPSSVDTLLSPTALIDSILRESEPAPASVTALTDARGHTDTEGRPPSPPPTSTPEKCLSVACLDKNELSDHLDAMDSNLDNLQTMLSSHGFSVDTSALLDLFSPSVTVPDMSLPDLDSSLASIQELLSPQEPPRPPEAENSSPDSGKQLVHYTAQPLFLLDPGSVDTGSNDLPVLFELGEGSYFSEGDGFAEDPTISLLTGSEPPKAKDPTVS
# Sequence of ETV1 (P50549 whole entry): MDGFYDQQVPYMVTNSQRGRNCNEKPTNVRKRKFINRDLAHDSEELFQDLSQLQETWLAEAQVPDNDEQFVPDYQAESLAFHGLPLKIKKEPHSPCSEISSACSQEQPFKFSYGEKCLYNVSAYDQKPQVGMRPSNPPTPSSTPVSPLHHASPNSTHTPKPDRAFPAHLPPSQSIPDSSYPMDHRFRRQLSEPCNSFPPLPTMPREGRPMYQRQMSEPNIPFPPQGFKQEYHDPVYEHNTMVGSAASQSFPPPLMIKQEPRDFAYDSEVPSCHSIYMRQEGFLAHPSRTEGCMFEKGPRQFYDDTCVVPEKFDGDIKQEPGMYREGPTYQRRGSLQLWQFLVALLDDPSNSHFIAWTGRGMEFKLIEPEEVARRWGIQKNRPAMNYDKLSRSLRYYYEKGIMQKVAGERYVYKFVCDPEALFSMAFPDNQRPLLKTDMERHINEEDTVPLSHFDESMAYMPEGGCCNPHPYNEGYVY
sequence,measurement,setting,value
TATCCC,binding signal,[1],"1.63 fold enrichment (6-mer frequency, TF over GST control)"
same,binding signal,[2],"1.65 fold enrichment (6-mer frequency, TF over GST control)"
same,binding signal,[3],"1.53 fold enrichment (6-mer frequency, TF over GST control)"
same,binding signal,[4],"1.58 fold enrichment (6-mer frequency, TF over GST control)"
same,binding signal,[5],"1.57 fold enrichment (6-mer frequency, TF over GST control)"
same,binding signal,[6],"1.52 fold enrichment (6-mer frequency, TF over GST control)"
same,binding signal,[7],"1.36 fold enrichment (6-mer frequency, TF over GST control)"
same,binding signal,[8],"1.54 fold enrichment (6-mer frequency, TF over GST control)"
same,binding signal,[9],"1.56 fold enrichment (6-mer frequency, TF over GST control)"
same,binding signal,[10],"1.59 fold enrichment (6-mer frequency, TF over GST control)"
same,binding signal,[11],"1.64 fold enrichment (6-mer frequency, TF over GST control)"
same,binding signal,[12],"1.61 fold enrichment (6-mer frequency, TF over GST control)"
same,binding signal,[13],"1.6 fold enrichment (6-mer frequency, TF over GST control)"
same,binding signal,[14],"1.54 fold enrichment (6-mer frequency, TF over GST control)"
same,binding signal,[15],"1.64 fold enrichment (6-mer frequency, TF over GST control)"
same,binding signal,[16],"1.44 fold enrichment (6-mer frequency, TF over GST control)"
same,binding signal,[17],"1.83 fold enrichment (6-mer frequency, TF over GST control)"
same,binding signal,[18],"2.22 fold enrichment (6-mer frequency, TF over GST control)"
same,binding signal,[19],"1.39 fold enrichment (6-mer frequency, TF over GST control)"
